Screening results from PubChem.
Only some compounds are listed: those with a hit (about 0.69% of all), similar ones and a draw of the others.
E coli growth-1 = E. coli V3065 growth inhibition, primary screen, counter-screen for AddAB inhibitor project, absorbance, OD600 | 18 h | inhibition, % at 11.9 µM | 0.27% of 330,000 active | AID 449728, 2010;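 active = inhibition above the campaign's mean inhibition across all tested compounds plus 3 SD, cut at about 9.9% in these data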;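 note: uninfected addAB+ strain grown without phage in ampicillin broth; 0% = DMSO wells and 100% = ciprofloxacin 0.95 µg/ml wells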
phage Ecoli inh = growth loss of phage-infected E. coli, primary screen, RecBCD inhibitor project, absorbance, with phage, HTS | AID 651602, 2012 | 0.26% of 360,000 active | inhibition, % at 11.9 µM; in the data active = inhibition above about 11%
E coli growth-2 = E. coli growth inhibition, primary screen, OD600 | OD600 absorbance (no concentration beside the values) | 0.21% of 330,000 active | Escherichia coli growth, 23 h; stronger effect = lower value | AID 1053175, 2014;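 active = OD600 absorbance below the run mean of sample wells minus 3.6 SD, in any replicate, cut at about 0.56 in these data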
Tat transport = E. coli Tat export inhibitors, primary screen, MC4100, TorA-mCherry reporter, fluorescence, single point. inhibition, % at 10 µM. 0.036% of 340,000 active. AID 488895, 2010;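 active = mean replicate inhibition at least 50% and at least half of replicates individually reaching 50%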;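 note: exported cargo escapes ClpAP degradation while cytoplasmic cargo is degraded and loses fluorescence; 0% = median of neutral control wells and 100% = median of NaSCN control wells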
AddAB inh = growth inhibition of E. coli expressing H. pylori AddAB, primary screen, AddAB inhibitor project, absorbance; AID 435030, 2010; 0.29% of 330,000 active; inhibition, % at 11.9 µM; in the data active = inhibition above about 12%;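 note: 0% = vehicle wells of infected cells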
PfHsp90 set2 = growth inhibition of PfHsp90-expressing yeast, primary screen, antimalarial PfHsp90 inhibitor project, S. cerevisiae, BacTiter-Glo luminescence, single point, set 2. BacTiter-Glo ATP, 48 h; yeast lacking PDR1 and PDR3 efflux regulators. inhibition, % at 9.4 µM. 0.32% of 310,000 active. AID 504621, 2011;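 active = every replicate shows inhibition above about 80%, whatever the replicate mean, limit read from the data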;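 note: 0% = DMSO neutral controls and 100% = 20 µM radicicol positive controls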
Active calls of the source: *; . = no result shown.

SMILES	E coli growth-1	phage Ecoli inh	E coli growth-2	Tat transport	AddAB inh	PfHsp90 set2
O=C(CCCCl)NC1=NN(c2ccccc2)C(=O)C1	0.2	3.9	0.692	-1.2	5.1	-0.9
O=C(CN(Cc1ccccc1Cl)C(=O)CNS(=O)(=O)c1ccc(F)cc1)NCC1CCCO1 (configuration not stated)	0.7	1.2	0.655	52.7*	-1.1	9.2
CC1(C)N=C(SCC(=O)Nc2ccc(Cl)cc2)C(c2ccc(Cl)cc2)=N1	0.2	0.3	0.67	-3.1	1.3	110.2*
CCN1C(=Cc2ccc3ccccc3[n+]2CC)C=Cc2ccccc21	.	.	0.493*	.	.	.
Cc1ccc(N/N=C(\C#N)C(N)=S)c(C)c1	-1.0	2.4	.	-2.2	2.2	100.7*
COc1cc(C=NNC(=O)C(=O)NCc2ccco2)cc(Cl)c1O	.	.	0.632	.	.	.
CCCCCCCCn1c2c(c(=N)c3ccccc31)CCC2	.	7.8	0.592	-0.6	.	13.5
O=C(CSC1CN(C(c2ccccc2)c2ccccc2)C1)NN=Cc1ccccc1	.	.	0.663	.	.	.
NC(=O)C1CCN(C2CC(=O)N(c3ccc(F)c(Cl)c3)C2=O)CC1 (configuration not stated)	-2.4	0.5	0.725	-6.3	-0.6	104.0*
Cc1cc(C=NNC(N)=O)c(C)c(CO)c1	.	.	0.642	.	.	.
Cc1ccc(C(C[N+](=O)[O-])c2c(N)n(C)c(=O)n(C)c2=O)cc1 (configuration not stated)	0.6	4.8	.	-27.2	1.4	108.2*
CN(C)CCCNC(=O)c1ccc(-c2cc(O)c3ncccc3c2)cc1	5.8	3.2	0.608	4.7	6.1	0.2
Cc1ccc(C(=O)NC2CCCCN(C)C2=O)cc1 (configuration not stated)	.	1.7	.	.	.	.
COc1ccc(OC)c(NC(=O)Nc2cccc3ccccc23)c1	16.1*	2.3	0.705	-3.7	9.8	17.4
Cc1c(CCCl)c(Cl)n2c(nc3ccccc32)c1C#N	.	2.1	.	-2.5	.	102.7*
CCC[C@@H](CN1CCC[C@H]1CN1C(N)=NC[C@H]1CC(C)C)N1C[C@@H](Cc2ccccc2)N(CCCC2CCCC2)C1=N	2.7	1.0	0.268*	11.6	4.2	5.8
Cc1cccc(OCC(=O)ON=C(N)c2ccccn2)c1	.	.	0.697	.	.	.
CNC(CC(C)C)C(=O)NC1C(=O)NC(CC(N)=O)C(=O)NC2C(=O)NC3C(=O)NC(C(=O)NC(C(=O)O)c4cc(O)cc(O)c4-c4cc3ccc4O)C(O)c3ccc(c(Cl)c3)Oc3cc2cc(c3OC2OC(CO)C(O)C(O)C2OC2C[C@](C)(N)C(O)C(C)O2)Oc2ccc(cc2Cl)C1O (some centres not stated)	-0.1	7.2	0.401*	-37.2	-3.2	-6.6
CCOC(=O)C(C(C)=NNC(=O)C1CC1c1ccccc1)C(C)C (configuration not stated)	.	.	0.688	.	.	.
CCN(C(=O)CON=Cc1ccc(OC)cc1OC)c1c(N)n(Cc2ccccc2)c(=O)[nH]c1=O	.	.	0.715	.	.	.
Cc1cc(N2C(=O)C=CC2=O)c([N+](=O)[O-])cc1C	2.0	.	.	1.5	-0.3	117.0*
COc1ccc(C=NNC(=O)Cn2cnc3ccccc3c2=O)cc1OC	.	.	0.691	.	.	.
CCC(C)[C@H](NC(=O)N1CCCCCC1)C(=O)O (some centres not stated)	2.8	-3.2	0.713	-1.6	1.6	-2.4
CCC[C@@H](CN1CCC[C@H]1CN1C(N)=NC[C@@H]1Cc1ccccc1)N1C[C@@H](Cc2ccccc2)N(CCc2ccc(Cl)c(Cl)c2)C1=N	3.1	4.2	.	2.5	2.4	-1.7
CCC(C)Sc1ccc(C2C3C(=O)N(C)C(=O)C3[C@]3(C(=O)OC)CCCCN23)cc1OC (some centres not stated)	.	.	0.708	.	.	.
SMILES	E coli growth-1	phage Ecoli inh	E coli growth-2	Tat transport	AddAB inh	PfHsp90 set2
CCn1cc(C(=O)O)c(=O)c2cnc(N3CCNCC3)nc21	102.6*	.	.	.	101.5*	.
Cc1nn(C(C)C(=O)NC2C(=O)N3C(C(=O)O)=C(CSc4nnnn4C)CSC23)cc1Cl (configuration not stated)	0.4	5.8	0.431*	-16.3	-0.7	-4.9
CCOC(=O)c1sc(-c2ccc(C(F)(F)F)cc2)nc1O	-1.3	3.2	0.682	-1.2	0.4	105.8*
CCCc1cc(NCc2ccccn2)n2nc(C)c(-c3ccccc3)c2n1	0.8	0.7	0.678	2.7	2.8	107.1*
CC1(C)N=C(SCC(=O)Nc2ccc(Cl)cc2)C(c2ccccc2)=N1	-1.1	2.0	0.645	2.7	-0.2	.
Clc1ccccc1CN(Cc1ccco1)Cc1nnnn1C1CCCC1	0.6	-0.6	0.67	10.1	-0.7	84.6*
CCn1c2c(c(=N)c3c1CCC3)CCCC2	1.7	1.6	0.674	.	-2.3	.
CCn1cc(C(=O)O)c(=O)c2cnc(N3CCN(C(=S)NC(=O)c4ccc(Cl)cc4)CC3)nc21	4.5	.	0.43*	.	3.8	.
COc1ccc(-c2nn(-c3ccccc3)cc2C(=O)N2CCN(S(=O)(=O)c3cccc(F)c3)CC2)cc1	0.8	0.4	0.712	2.6	-2.9	104.9*
O=C(CNC(=O)c1ccccc1)OCc1cccc(Br)c1	0.0	0.9	0.712	-2.5	-1.6	3.6
NC(=S)N/N=C/c1ccccc1O	1.6	2.0	.	2.9	2.6	-15.7
O=C(NC(c1ccc(Cl)cc1)c1cc(Cl)c2cccnc2c1O)c1cccnc1 (configuration not stated)	-1.0	3.9	.	-7.7	5.0	101.8*
CC(Cn1nnc([N+](=O)[O-])n1)=NNC(=O)c1ccc(Cl)c(Cl)c1	.	.	0.648	.	.	.
COc1cccc(F)c1C(C[N+](=O)[O-])c1c(N)n(C)c(=O)n(C)c1=O (configuration not stated)	-1.7	0.5	0.542	-12.4	3.8	103.2*
NCC12CC3CC(C1)CC(c1ccc(Cl)cc1)(C3)C2	1.1	3.2	0.505*	15.7	2.1	-0.7
CC1CCC(=O)N(CC(C)CSc2ccc(Br)cc2)CC1 (configuration not stated)	.	.	0.666	.	.	.
COc1ccc(C2C=CCN(C(=O)Oc3ccccc3)CC(=O)N2Cc2ccc(F)cc2)cc1 (configuration not stated)	.	.	0.67	.	.	.
COc1ccc2cc(C(=O)C3CCCN(C(=O)c4snnc4C)C3)ccc2c1 (configuration not stated)	-1.3	-0.9	0.695	2.6	-3.2	-33.3
Cc1ccc(OCc2n[nH]c(=S)n2C2CCCCC2)cc1	1.4	1.3	0.683	7.2	1.8	90.3*
Cc1ccc(Nc2cc(C)nn2-c2nc(C)cc(=O)[nH]2)cc1	1.9	.	0.492*	-14.3	2.0	104.8*
c1ccc(C2=NN(c3ccccc3)CC2)cc1	0.0	4.2	0.692	-0.3	0.1	7.3
NC1=C(Br)C(=O)c2ncccc2C1=O	.	35.1*	.	-15.0	.	-23.0
Cn1cccc1C=NN1CCN(c2ccccn2)CC1	.	.	0.675	.	.	.
